Assay results reported in PubChem BioAssay (NCATS).
Values joined by “and” are separate entries in the source; they are usually repeats but may differ in a detail not shown here. Equal values may be shown once. Records with an inconclusive call do not appear. Active and inactive are the calls of the source. Calls come from the whole dose curve.

Assay: qHTS Assay for Lipid Storage Modulators (AID 1519); for activity change, negative = inhibition: % is set by controls: 0 for no effect and ±100 for the full control effect
Conditions: Drosophila S3 cells, BODIPY lipid droplet/cell ratio, laser cytometry, cells loaded with oleic acid
From the text: NIH Molecular Libraries Probe Production Centers Network [MLPCN]
NIH Chemical Genomics Center [NCGC]
Assay Submitter (PI): Beller, Mathias; Max-Planck-Institut fur Biophysikalische Chemie
NCGC Assay Overview: Storing lipids as a reservoir for energy or the anabolism of elementary metabolites is a common feature of probably all cells and is conserved from bacteria to humans. The universal cellular lipid storage organelle is the so-called lipid storage droplet (LD). Although ubiquitous, LDs share a simple structure composed of a hydrophobic core that harbors the storage lipids, which is shielded by a droplet-specific phospholipid monolayer to which proteins are attached. The current model of LD biogenesis involves an incorporation of the lipid core into the membrane leaflets of the endoplasmic reticulum (ER) followed by a subsequent budding-like maturation of a LD, which ultimately pinches off. Once released, LD volume can increase by localized lipogenesis or fusion of existing droplets. Storage lipids are re-mobilized enzymatically by lipase activity. Lipase regulation in the adipocyte is heavily studied and involves multiple components including catecholamine signaling, the LD-associated proteins Perilipin and comparative gene identification-58 (CGI-58) and at least two lipases named hormone sensitive lipase (HSL) and adipocyte triglyceride lipase (ATGL). LD regulation outside of the adipocyte is poorly understood and only few components are known. However, there is an urgent need to learn more about ectopic fat depots as mislocalized storage of lipids, for example in the liver or muscle, is an eminent health problem associated with insulin resistance or the metabolic syndrome. We developed a laser-scanning cytometer assay to enable 1,536-well screening and combined the results of the small molecules screen with an RNAi database based on lipid storage.
NCGC Assay Protocol Summary:
We dispensed 4 uL of cells at 1.25 x 10^6 cells/mL into LoBase Aurora COC 1,536-well plates (black walled, clear bottom) with a bottle-valve solenoid-based dispenser (Aurora) to obtain 5,000 cells/well. Triacsin C (Sigma-Aldrich T-4540), an inhibitor of long-chain fatty acyl CoA synthetase that blocks synthesis of triglycerides, was used as a positive control for lipid under-storage. A total of 23 nL of compound solution of different concentrations were transferred to the assay plates using a Kalypsys pin tool equipped with a 1,536-pin array containing 10-nL slotted pins (FP1S10, 0.457-mm diameter, 50.8 mm long; V&P Scientific). One microliter of oleic acid (400 uM) was added, and the plate was lidded with stainless steel rubber gasket lined lids containing pinholes. […] Fluorescence was detected by excitation of the fluorophores with a 488-nm laser on an Acumen Explorer (TTP Lab Tech). The total intensity in channel 1 (500-530 nm) reflected lipid droplet accumulation. […] The ratio of the total intensity in PMT channel 1 over total intensity of channel 3 was also calculated. Percent activity was computed relative to an internal control (100% inhibited lipid droplet deposition due to the presence of 20 uM Triacsin C), which was added to 32 wells/plate.

[1] = measured here: cell count channel max response
[2] = measured here: lipid channel max response

SMILES | activity change, negative = inhibition (at 25.7 µM (top of the series)) | activity change, negative = inhibition (at 57.5 µM (top of the series)) | max response [1] | max response [2]
CC(C)(C)NC[C@H](O)c1ccc(O)c(CO)c1 | -2.46% (inactive) | 3.61% (inactive) | -16.6% | -19.3% and -13%
CC(=O)Nc1ccc(OC[C@@H](O)CNC(C)C)cc1 | -2.39% (inactive) | -10.4% (inactive) | -2.07% and -0.999% | -5.59% and -8.67%
CO[C@@]12C[C@@H](COC(=O)c3cncc(Br)c3)CN(C)[C@H]1Cc1cn(C)c3cccc2c13 | -0.393% (inactive) | – | -7.54% | -4.61%
C[C@](N)(C(=O)O)c1ccc(-c2nn[nH]n2)cc1 | – | 7.08% (inactive) | 7.75% | 14.3%
CCCCC(=O)N(Cc1ccc(-c2ccccc2-c2nn[nH]n2)cc1)C(C(=O)O)C(C)C (stereo unspecified) | – | -6.27% (inactive) | 7.79% | 4.86%
c1ccc2oc(C3=NCCN3)cc2c1 | – | -5.14% (inactive) | -13.1% | -18.7%
NC1(C(=O)O)CC(C(=O)O)C1 (stereo unspecified) | – | 5.41% (inactive) | 2.35% | 10.2%
N[C@H](C(=O)O)C1[C@H](C(=O)O)[C@H]1C(=O)O (stereo partly specified) | – | 1.13% (inactive) | -12.3% | -12.9%
C[C@H](NC[C@H](O)CP(=O)(O)CC1CCCCC1)c1ccc(Cl)c(Cl)c1 | – | 4.93% (inactive) | 9.04% | 17.2%
COC(=O)[C@H]1[C@@H]2C[C@H]3c4[nH]c5ccccc5c4CCN3C[C@@H]2CC[C@@H]1O | – | 4.47% (inactive) | -3.24% | 4.05%
Cc1cc(C(=O)O)ccc1[C@H](N)C(=O)O | – | 1.88% (inactive) | 7.87% | 9.03%
Nc1ncnc2c1ncn2[C@@H]1O[C@H](COP(=O)(O)OP(=O)(O)O)[C@@H](O)[C@H]1O | – | 5.3% (inactive) | -2.57% | 2.42%
C/C=C1\C(=O)CC2C3CCC4=CC(=O)CC[C@]4(C)C3CC[C@]12C (stereo partly specified) | – | 1.38% (inactive) | 72.1% | 74.6%
